Reference: PubChem BioAssay (Tox21)
Results filed as inconclusive are left out. Active and inactive are the calls of the source. Unless noted, calls come from the whole dose curve; as a rule, active = well fitted curve in the direction sought with a large enough effect in the repeat runs; inconclusive = weak or mixed curves; inactive = no such curve, though single readings can be large; an effect the other way counts as inactive or inconclusive.

Columns and labels:
[1] = qHTS assay to identify aromatase inhibitors - cell viability counter screen (AID 743084);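 note: cells stimulated with testosterone during compound exposure; nearly all actives have a fitted effect of over 55% in size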
[2] = target: Aryl hydrocarbon receptor (Homo sapiens) (UniProt P35869); assay: qHTS assay to identify small molecule that activate the aryl hydrocarbon receptor (AhR) signaling pathway (AID 743085);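 note: HG2L7.5c1 human HepG2 liver cells with stably integrated DRE-driven firefly reporter; series mostly up to about 70 µM; nearly all actives have a fitted effect of over 15% in size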
Method in brief: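 Compounds were tested in HepG2 hepatocellular carcinoma cells harbouring a stably integrated luciferase gene under control of 20 DREs. Increased reporter signal after 24 h treatment at 37C was taken as AhR activation.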

[3] = qHTS assay to identify small molecule that activate the aryl hydrocarbon receptor (AhR) signaling pathway - cell viability counter screen (AID 743086); note: nearly all actives have a fitted effect of over 45% in size; note: potency is the fitted concentration of half-maximal effect
Method in brief: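 Cytotoxicity counter screen: CellTiter-Fluor signal (30 min, 37 C) in 4000 HepG2 cells/well carrying the DRE-luciferase reporter, following 24 h compound exposure at 37 C.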

[4] = target: Peroxisome proliferator-activated receptor gamma (Homo sapiens) (UniProt P37231); assay: qHTS assay to identify small molecule agonists of the peroxisome proliferator-activated receptor gamma (PPARg) signaling pathway (AID 743094; active = well fitted activation curve with a large enough effect in the signal ratio in the repeat runs, not every such curve was filed as active; the % refers to the signal ratio)
Method in brief: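 Beta-lactamase FRET fluorescence was the read-out after a 1 h room-temperature substrate step, following 17 h compound treatment at 37C of HEK293H cells expressing a UAS-driven bla reporter responsive to PPARg.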

[5] = qHTS assay to identify small molecule antagonists of the peroxisome proliferator-activated receptor gamma (PPARg) signaling pathway - cell viability counter screen (AID 743194); conditions: Potency: co-treated with 50 nM rosiglitazone; note: nearly all actives have a fitted effect of over 55% in size
Method in brief: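 Viability was measured as CellTiter-Glo luminescence in GeneBLAzer PPARg UAS-bla HEK293H cells. These cells had been exposed 17 h at 37 C to compounds together with rosiglitazone at 50 nM final, with the beta-lactamase readout taken in the same wells.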

[6] = qHTS assay for small molecule activators of the heat shock response signaling pathway - cell viability counter screen (AID 743209); note: nearly all actives have a fitted effect of over 50% in size
Method in brief: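 Luminescence from CellTiter-Glo, added after the beta-lactamase FRET read, gave the viability signal. Cells were HSE-bla HeLa treated with DMSO-dissolved compounds for 5 h at 37 C following overnight plating.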

[7] = qHTS assay for small molecule activators of the heat shock response signaling pathway (AID 743210; active = well fitted activation curve with a large enough effect in the signal ratio in the repeat runs, with a control signal flat, not every such curve was filed as active; the % refers to the signal ratio;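 note: HeLa cells with beta-lactamase reporter driven by heat shock elements; series mostly up to about 63 µM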)
Method in brief: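 In HSE-bla HeLa cells, 5 h compound incubation (37 C) precedes addition of LiveBLAzer B/G substrate; after 2.5 h at room temperature, fluorescence intensity indicates reporter induction.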

[8] = qHTS assay to identify small molecule agonists of the peroxisome proliferator-activated receptor delta (PPARd) signaling pathway - cell viability counter screen (AID 743211); note: nearly all actives have a fitted effect of over 55% in size
Method in brief: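 Counter screen for cytotoxicity run in parallel with the PPARd reporter screen. Beta-lactamase reporter HEK293H cells exposed to compounds 17 h; ATP-based CellTiter-Glo luminescence quantified viability.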

[9] = target: Peroxisome proliferator-activated receptor delta (Homo sapiens) (UniProt Q03181); assay: qHTS assay to identify small molecule agonists of the peroxisome proliferator-activated receptor delta (PPARd) signaling pathway (AID 743212; calls by dose curve)
Method in brief: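 HEK293H UAS-bla reporter cells, human PPARd system; compounds delivered in DMSO after 5 h plating, then at 37 C. Beta-lactamase FRET read, 2 h RT substrate step.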

[10] = target: Peroxisome proliferator-activated receptor delta (Homo sapiens) (UniProt Q03181); assay: qHTS assay to identify small molecule antagonists of the peroxisome proliferator-activated receptor delta (PPARd) signaling pathway (AID 743215; active = well fitted inhibition curve with a large enough effect in the signal ratio in the repeat runs, not every such curve was filed as active; the % refers to the signal ratio;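 note: cells stimulated with agonist L165041 at 300 nM final during compound exposure; series mostly up to about 62 µM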)
Method in brief: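 Read-out is beta-lactamase FRET fluorescence, measured 2 h after substrate addition at room temperature. Beforehand, UAS-bla HEK293H cells carrying the PPARd reporter were exposed to compounds with L165041 at 300 nM final for 17 h at 37 C.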

[11] = target: Bile acid receptor (Homo sapiens) (UniProt Q96RI1); assay: qHTS assay to identify small molecule antagonists of the farnesoid-X-receptor (FXR) signaling pathway (AID 743217; active = well fitted inhibition curve with a large enough effect in the signal ratio in the repeat runs, not every such curve was filed as active; the % refers to the signal ratio)
Method in brief: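 HEK 293T FXR-UAS-bla, 5000 cells/well; compound + CDCA 50 uM final; 16 h, 37 °C; B/G FRET substrate 2 h RT; fluorescence.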

[12] = qHTS assay to identify small molecule agonists of the farnesoid-X-receptor (FXR) signaling pathway - cell viability counter screen (AID 743218); note: nearly all actives have a fitted effect of over 45% in size
Method in brief: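 HEK 293T FXR-bla cells; 5 h pre-incubation, 16 h compound exposure at 37 C; LiveBLAzer substrate 2 h RT, then CellTiter-Glo 30 min RT, luminescence.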

[13] = qHTS assay to identify small molecule antagonists of the farnesoid-X-receptor (FXR) signaling pathway - cell viability counter screen (AID 743221; active = well fitted cell-killing curve with a large enough effect in the repeat runs, not every such curve was filed as active; note: nearly all actives have a fitted effect of over 50% in size)
Method in brief: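 Multiplexed counter screen: viability of FXR-bla HEK 293T cells under agonist stimulation by chenodeoxycholic acid (50 uM, final) and test compound for 16 h at 37 C, measured by CellTiter-Glo luminescence in the reporter wells.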

[14] = target: Vitamin D3 receptor (Homo sapiens) (UniProt P11473); assay: qHTS assay to identify small molecule agonists of the vitamin D receptor (VDR) signaling pathway (AID 743222; calls by dose curve)
Method in brief: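 VDR-bla cells, 2,000/well; 4 h preincubation 37C; cpd (DMSO) 16 h; LiveBLAzer B/G substrate 2 h RT; fluorescence intensity read.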

[15] = target: Vitamin D3 receptor (Homo sapiens) (UniProt P11473); assay: qHTS assay to identify small molecule antagonists of the vitamin D receptor (VDR) signaling pathway (AID 743223; active = well fitted inhibition curve with a large enough effect in the signal ratio in the repeat runs, not every such curve was filed as active; the % refers to the signal ratio)
Method in brief: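 Cells carrying a VDR-driven beta-lactamase reporter (VDR-bla) were co-treated with compound and 3 nM final 1alpha,25-dihydroxyvitamin D3 for 16 h at 37C; reporter activity was measured as FRET substrate fluorescence after 2 h at room temperature.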

[16] = qHTS assay for small molecule agonists of the antioxidant response element (ARE) signaling pathway - cell viability counter screen (AID 743203; calls by dose curve; note: nearly all actives have a fitted effect of over 55% in size)
Method in brief: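 HepG2 cells carrying ARE-driven beta-lactamase; 2,000 cells/well; 5 hrs plating; compound pinned from DMSO; 16 hrs 37C/5% CO2; CellTiter-Glo added; 30 min RT; luminescence.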

[17] = qHTS assay to identify small molecule antagonists of the peroxisome proliferator-activated receptor delta (PPARd) signaling pathway - cell viability counter screen (AID 743213); note: nearly all actives have a fitted effect of over 50% in size
Method in brief: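 Same-well viability: cells pre-incubated 5 h, dosed with compound plus 300 nM L165041, kept 17 h at 37 C, FRET substrate 2 h RT, then CellTiter-Glo 30 min RT and luminescence.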

[18] = qHTS assay for small molecule agonists of the antioxidant response element (ARE) signaling pathway (AID 743202; active = well fitted activation curve with a large enough effect in the signal ratio in the repeat runs, not every such curve was filed as active; the % refers to the signal ratio; note: potency is the fitted concentration of half-maximal effect)
Method in brief: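 An ARE-responsive beta-lactamase gene stably integrated in HepG2 cells serves as reporter. After 5 h plating and 16 h compound incubation at 37 C, fluorescence of the B/G FRET substrate was measured.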

[19] = target: Bile acid receptor (Homo sapiens) (UniProt Q96RI1); assay: qHTS assay to identify small molecule agonists of the farnesoid-X-receptor (FXR) signaling pathway (AID 743220; active = well fitted activation curve with a large enough effect in the signal ratio in the repeat runs, not every such curve was filed as active; the % refers to the signal ratio)
Method in brief: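 Beta-lactamase reporter under UAS control in GeneBLAzer FXR HEK 293T cells (5000/well) measured with LiveBLAzer FRET substrate after 2 h at room temperature. Compound exposure lasted 16 h at 37C.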

Measured: Potency

Chain of Bile acid receptor (Homo sapiens) (Q96RI1 whole entry, looked up): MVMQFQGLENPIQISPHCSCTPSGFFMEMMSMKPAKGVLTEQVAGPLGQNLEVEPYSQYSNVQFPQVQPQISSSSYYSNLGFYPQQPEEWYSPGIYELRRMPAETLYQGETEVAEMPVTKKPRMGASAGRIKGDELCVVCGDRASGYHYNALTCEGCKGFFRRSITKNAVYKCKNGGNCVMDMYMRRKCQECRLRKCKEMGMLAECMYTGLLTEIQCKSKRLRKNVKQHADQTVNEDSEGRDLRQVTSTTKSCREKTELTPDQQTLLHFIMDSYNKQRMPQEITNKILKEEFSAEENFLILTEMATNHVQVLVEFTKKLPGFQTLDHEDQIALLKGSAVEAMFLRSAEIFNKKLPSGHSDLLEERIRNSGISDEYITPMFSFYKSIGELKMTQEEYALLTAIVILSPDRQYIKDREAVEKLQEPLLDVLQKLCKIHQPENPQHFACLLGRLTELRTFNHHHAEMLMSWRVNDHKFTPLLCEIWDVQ
Chain of Peroxisome proliferator-activated receptor delta (Homo sapiens) (Q03181 whole entry, looked up): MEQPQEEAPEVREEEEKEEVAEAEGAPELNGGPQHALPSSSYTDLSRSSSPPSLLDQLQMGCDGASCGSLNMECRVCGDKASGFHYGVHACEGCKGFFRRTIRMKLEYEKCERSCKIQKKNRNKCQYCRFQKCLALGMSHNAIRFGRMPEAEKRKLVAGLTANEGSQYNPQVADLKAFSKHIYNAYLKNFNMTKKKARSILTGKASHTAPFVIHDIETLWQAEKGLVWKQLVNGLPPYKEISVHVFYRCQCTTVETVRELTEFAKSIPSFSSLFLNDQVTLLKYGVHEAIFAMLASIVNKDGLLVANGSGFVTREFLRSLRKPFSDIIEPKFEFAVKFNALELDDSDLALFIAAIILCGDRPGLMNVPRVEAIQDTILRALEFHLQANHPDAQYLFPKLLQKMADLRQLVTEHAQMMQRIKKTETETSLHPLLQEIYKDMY
Chain of Aryl hydrocarbon receptor (Homo sapiens) (P35869 whole entry, looked up): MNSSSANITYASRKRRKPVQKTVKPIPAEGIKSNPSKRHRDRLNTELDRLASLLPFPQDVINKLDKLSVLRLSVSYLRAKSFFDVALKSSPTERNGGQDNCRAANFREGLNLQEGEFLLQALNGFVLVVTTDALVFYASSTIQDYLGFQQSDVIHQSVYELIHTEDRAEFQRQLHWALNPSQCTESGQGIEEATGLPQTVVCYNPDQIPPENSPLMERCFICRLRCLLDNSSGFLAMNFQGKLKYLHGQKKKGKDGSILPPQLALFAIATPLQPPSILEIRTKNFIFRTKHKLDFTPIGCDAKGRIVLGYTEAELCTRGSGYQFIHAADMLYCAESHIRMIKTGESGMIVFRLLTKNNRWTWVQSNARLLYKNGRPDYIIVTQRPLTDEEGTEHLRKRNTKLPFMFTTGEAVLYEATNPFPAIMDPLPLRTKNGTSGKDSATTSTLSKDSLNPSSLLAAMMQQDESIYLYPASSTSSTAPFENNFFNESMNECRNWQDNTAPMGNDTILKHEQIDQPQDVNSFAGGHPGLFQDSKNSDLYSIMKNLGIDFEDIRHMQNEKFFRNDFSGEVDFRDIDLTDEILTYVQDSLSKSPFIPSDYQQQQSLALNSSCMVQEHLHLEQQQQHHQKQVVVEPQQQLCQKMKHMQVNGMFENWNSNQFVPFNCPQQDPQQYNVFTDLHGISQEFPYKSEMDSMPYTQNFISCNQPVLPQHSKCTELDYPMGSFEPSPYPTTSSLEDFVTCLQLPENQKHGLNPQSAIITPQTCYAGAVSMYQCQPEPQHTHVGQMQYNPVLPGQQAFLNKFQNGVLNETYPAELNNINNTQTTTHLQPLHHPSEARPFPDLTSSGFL
Chain of Vitamin D3 receptor (Homo sapiens) (P11473 whole entry, looked up): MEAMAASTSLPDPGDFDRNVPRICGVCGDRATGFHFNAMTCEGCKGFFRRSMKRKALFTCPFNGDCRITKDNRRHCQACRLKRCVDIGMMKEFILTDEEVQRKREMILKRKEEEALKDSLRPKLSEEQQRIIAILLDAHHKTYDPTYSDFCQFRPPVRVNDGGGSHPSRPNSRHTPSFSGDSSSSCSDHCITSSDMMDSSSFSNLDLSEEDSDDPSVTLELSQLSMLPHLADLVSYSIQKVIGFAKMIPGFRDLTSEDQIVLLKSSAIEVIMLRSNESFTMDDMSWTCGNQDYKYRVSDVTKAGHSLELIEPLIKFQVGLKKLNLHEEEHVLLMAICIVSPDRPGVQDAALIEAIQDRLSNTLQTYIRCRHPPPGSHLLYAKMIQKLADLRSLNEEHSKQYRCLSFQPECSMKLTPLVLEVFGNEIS
Chain of Peroxisome proliferator-activated receptor gamma (Homo sapiens) (P37231 whole entry, looked up): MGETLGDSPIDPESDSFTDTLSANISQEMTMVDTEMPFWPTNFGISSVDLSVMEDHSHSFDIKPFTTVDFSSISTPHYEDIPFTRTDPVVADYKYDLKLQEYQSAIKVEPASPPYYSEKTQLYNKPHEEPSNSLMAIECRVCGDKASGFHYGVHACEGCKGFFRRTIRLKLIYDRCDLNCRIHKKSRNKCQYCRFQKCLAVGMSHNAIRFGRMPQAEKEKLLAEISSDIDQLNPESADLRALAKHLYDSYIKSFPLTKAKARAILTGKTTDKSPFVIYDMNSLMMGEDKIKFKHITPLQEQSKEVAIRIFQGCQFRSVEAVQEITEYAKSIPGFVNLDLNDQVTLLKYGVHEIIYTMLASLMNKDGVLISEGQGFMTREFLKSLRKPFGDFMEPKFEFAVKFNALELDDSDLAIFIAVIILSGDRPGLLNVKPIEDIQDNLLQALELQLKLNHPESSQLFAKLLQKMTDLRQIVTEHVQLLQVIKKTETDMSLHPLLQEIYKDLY

O=C(O)c1c(Cl)ccc2cc(Cl)cnc12
not listed: [16] | [17] | [18] | [19]
inactive: all other assays above

CCSC(=O)Cl
not listed: [7] | [9] | [10] | [15] | [18] | [19]
inactive: all other assays above

COP(=O)(O)OC
not listed: [14] | [15] | [16] | [19]
inactive: all other assays above

Oc1ccc(Cc2ccc(O)cc2)cc1
active: [18] 27.5 µM
not listed: [7] | [11] | [13] | [14] | [15] | [17] | [19]
inactive: all other assays above

CCC1(c2cccc(O)c2)CCCCN(C)C1 (configuration not stated)
not listed: [7] | [11] | [19]
inactive: all other assays above

CCc1cc(OC)c(C[C@H](C)N)cc1OC
active: [3] 63.7 µM
not listed: [11] | [13] | [16] | [18] | [19]
inactive: all other assays above

ClCCCCCCCl
not listed: [7] | [9] | [10] | [11] | [18] | [19]
inactive: all other assays above

O=C(O)C(Cl)Br (configuration not stated)
not listed: [6] | [11] | [15] | [18]
inactive: all other assays above

CNC(=O)Oc1ccccc1C(C)C
not listed: [9] | [10] | [11] | [15] | [19]
inactive: all other assays above

O=C(Cl)CCl
not listed: [13] | [15] | [18]
inactive: all other assays above

Nc1c(Cl)c(F)nc(OCC(=O)O)c1Cl
not listed: [9] | [10] | [11] | [12] | [19]
inactive: all other assays above

CC1N=C(N)OC1c1ccccc1 (configuration not stated)
not listed: [6] | [11] | [13] | [19]
inactive: all other assays above

C=C1CC[C@@]2(O)[C@H]3Cc4ccc(O)c5c4[C@@]2(CCN3CC2CC2)[C@H]1O5
not listed: [7] | [11] | [17] | [19]
inactive: all other assays above

N=C(N)[Se]
not listed: [11] | [13] | [17] | [19]
inactive: all other assays above

COC1=CC(=O)O[C@@H](/C=C/c2ccccc2)C1
not listed: [11] | [16] | [18]
inactive: all other assays above

ClCCCCl
not listed: [10] | [17]
inactive: all other assays above

CC(O)CCl (configuration not stated)
not listed: [11] | [12] | [15] | [17] | [18] | [19]
inactive: all other assays above

O=C(Cl)C(Cl)(Cl)Cl
not listed: [11] | [16] | [17]
inactive: all other assays above

CCCCCCC1CCOC1=O (configuration not stated)
not listed: [9] | [10] | [11] | [15] | [16] | [19]
inactive: all other assays above
